{"source": "ChEMBL document CHEMBL1961873", "about": "“Compounds: GSK PKIS; Assays: Nanosyn kinase panel” (2012)", "data": [{"system": "Leucine-rich repeat serine/threonine-protein kinase 2 (Homo sapiens), Q5S007 [G2019S]", "sequence (Q5S007 whole entry G2019S)": "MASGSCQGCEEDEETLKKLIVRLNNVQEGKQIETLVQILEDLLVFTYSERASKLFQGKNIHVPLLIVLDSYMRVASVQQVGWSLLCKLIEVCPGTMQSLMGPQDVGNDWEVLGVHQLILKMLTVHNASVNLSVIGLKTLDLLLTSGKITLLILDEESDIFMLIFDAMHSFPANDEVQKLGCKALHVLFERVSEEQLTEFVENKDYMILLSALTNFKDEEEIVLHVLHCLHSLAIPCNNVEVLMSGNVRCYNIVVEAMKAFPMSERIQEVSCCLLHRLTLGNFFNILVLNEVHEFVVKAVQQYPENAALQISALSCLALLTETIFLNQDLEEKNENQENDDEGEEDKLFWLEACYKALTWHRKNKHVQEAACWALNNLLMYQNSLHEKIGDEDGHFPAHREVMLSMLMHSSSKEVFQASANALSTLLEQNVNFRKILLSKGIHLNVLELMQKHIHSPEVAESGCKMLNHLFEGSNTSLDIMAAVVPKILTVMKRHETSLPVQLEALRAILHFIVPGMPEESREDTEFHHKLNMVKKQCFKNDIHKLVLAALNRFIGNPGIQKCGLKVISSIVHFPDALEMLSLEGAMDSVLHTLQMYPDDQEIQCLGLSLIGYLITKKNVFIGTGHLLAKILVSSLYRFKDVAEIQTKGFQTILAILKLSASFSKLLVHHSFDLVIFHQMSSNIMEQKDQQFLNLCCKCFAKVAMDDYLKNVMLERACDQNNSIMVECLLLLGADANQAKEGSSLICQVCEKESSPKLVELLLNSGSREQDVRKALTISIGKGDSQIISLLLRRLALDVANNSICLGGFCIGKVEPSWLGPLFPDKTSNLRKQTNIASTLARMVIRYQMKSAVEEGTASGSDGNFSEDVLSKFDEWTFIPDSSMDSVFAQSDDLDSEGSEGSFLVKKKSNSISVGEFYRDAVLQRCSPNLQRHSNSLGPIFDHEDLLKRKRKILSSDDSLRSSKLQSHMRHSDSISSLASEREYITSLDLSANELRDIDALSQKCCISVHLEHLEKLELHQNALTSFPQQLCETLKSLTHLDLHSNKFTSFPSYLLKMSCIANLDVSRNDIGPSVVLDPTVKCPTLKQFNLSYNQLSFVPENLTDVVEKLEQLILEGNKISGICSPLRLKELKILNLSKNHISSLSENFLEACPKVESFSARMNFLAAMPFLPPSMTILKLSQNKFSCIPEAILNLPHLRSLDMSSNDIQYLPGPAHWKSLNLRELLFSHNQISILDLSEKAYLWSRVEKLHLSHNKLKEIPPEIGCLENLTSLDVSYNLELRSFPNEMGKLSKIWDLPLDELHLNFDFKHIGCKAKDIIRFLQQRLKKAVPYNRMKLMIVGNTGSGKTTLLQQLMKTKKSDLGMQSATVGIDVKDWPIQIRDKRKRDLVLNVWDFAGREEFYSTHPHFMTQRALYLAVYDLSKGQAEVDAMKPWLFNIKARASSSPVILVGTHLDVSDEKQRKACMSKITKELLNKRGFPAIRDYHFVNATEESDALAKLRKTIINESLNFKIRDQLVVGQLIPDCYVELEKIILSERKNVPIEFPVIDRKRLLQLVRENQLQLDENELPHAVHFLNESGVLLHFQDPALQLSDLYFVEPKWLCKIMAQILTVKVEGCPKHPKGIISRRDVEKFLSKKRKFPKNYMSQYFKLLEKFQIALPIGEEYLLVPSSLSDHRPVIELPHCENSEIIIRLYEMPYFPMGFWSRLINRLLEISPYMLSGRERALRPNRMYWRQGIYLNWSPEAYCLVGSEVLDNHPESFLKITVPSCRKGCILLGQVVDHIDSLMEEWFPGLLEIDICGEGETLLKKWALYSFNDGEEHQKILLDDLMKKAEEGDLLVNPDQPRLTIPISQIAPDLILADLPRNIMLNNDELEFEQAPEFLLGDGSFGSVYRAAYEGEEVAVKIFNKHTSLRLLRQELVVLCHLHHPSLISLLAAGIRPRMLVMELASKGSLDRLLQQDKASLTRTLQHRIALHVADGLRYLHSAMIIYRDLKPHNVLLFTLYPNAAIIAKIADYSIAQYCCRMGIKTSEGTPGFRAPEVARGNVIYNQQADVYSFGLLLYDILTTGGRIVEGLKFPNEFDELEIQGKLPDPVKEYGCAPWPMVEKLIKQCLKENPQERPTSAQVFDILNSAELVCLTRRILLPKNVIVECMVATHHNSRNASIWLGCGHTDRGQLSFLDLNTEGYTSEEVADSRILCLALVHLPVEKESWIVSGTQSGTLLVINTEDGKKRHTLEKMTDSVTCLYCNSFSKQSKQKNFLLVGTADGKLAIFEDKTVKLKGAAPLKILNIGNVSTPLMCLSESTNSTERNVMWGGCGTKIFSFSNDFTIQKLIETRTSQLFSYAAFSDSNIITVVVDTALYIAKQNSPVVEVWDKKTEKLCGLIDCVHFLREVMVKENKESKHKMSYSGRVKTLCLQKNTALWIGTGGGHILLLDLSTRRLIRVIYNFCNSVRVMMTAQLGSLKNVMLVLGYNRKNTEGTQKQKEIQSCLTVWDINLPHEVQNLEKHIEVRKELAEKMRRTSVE", "conditions": "at 1 µM", "units": {"inhibition": "%"}, "values": [{"smiles": "O=C(O[C@H]1CN[C@H](C#Cc2cc3ncnc(Nc4ccc(Cc5ccccc5)cc4)c3s2)C1)N1CCOCC1", "inhibition": 3.96}, {"smiles": "CCNC(=O)O[C@H]1CN[C@H](C#Cc2cc3ncnc(Nc4ccc(OCc5cccc(F)c5)c(Cl)c4)c3s2)C1", "inhibition": 6.88}, {"smiles": "O=S(=O)(CCNCc1ccc(-c2ccc3ncnc(Nc4ccc(OCc5cccc(F)c5)c(Cl)c4)c3c2)o1)c1ccccc1", "inhibition": 9.28}, {"smiles": "Cc1cccc(Nc2ncc(-c3ccccc3)o2)c1", "inhibition": 11.8}, {"smiles": "N#Cc1c(NC(=O)c2ccc(F)cc2)sc2c1CCCC2", "inhibition": 5.12}, {"smiles": "NS(=O)(=O)c1ccc(N/N=C2\\C(=O)Nc3ccc4ncccc4c32)cc1", "inhibition": 63.2}, {"smiles": "CC(=O)Nc1cccc(C#Cc2cncnc2Nc2ccc(OCc3cccc(F)c3)c(Cl)c2)c1", "inhibition": 8.37}, {"smiles": "COc1cccc(-n2ncc3c(N/N=C/c4ccc(F)cc4)ncnc32)c1", "inhibition": 8.94}, {"smiles": "CCCN(CCS(C)(=O)=O)Cc1ccc(-c2ccc3ncnc(Nc4ccc(OCc5cccc(F)c5)c(Cl)c4)c3c2)o1", "inhibition": 6.74}, {"smiles": "COc1cccc(-c2c[nH]c3c(N/N=C/c4ccncc4)ncnc23)c1", "inhibition": 25.9}, {"smiles": "CCn1cc(-c2ccnc3[nH]ccc23)c(-c2cccc(NC(=O)Nc3ccc(OCc4ccccc4)cc3)c2)n1", "inhibition": 4}, {"smiles": "Cc1ccc(O)cc1Nc1ccnc2cc(-c3ccccn3)ccc12", "inhibition": 31.1}, {"smiles": "CCn1c(-c2nonc2N)nc2c(C#CC(C)(C)O)ncc(OC3CCNCC3)c21", "inhibition": 12}, {"smiles": "CCn1c(-c2nonc2N)nc2c(C#CC(C)(C)O)nc(OC[C@H](N)c3ccccc3)cc21", "inhibition": 63.2}, {"smiles": "Cc1ccc2c(-c3ccnc(Nc4ccccc4)n3)c(-c3ccc(F)cc3)nn2n1", "inhibition": 7.63}, {"smiles": "[O-][S+]1CCN(Cc2ccc(-c3ccc4ncnc(Nc5ccc(OCc6cccc(F)c6)c(Cl)c5)c4c3)o2)CC1", "inhibition": 11.4}, {"smiles": "COc1ccc2[nH]c3c4[nH]c5ccc(OC)cc5c4c4c(c3c2c1)C(=O)NC4=O", "inhibition": 63.2}, {"smiles": "c1cc(-c2cnn3nc(N4CCOCC4)ccc23)nc(NC2CC2)n1", "inhibition": 37.2}, {"smiles": "Cc1cccc2c1NC(=O)/C2=N\\Nc1ccc(S(N)(=O)=O)cc1", "inhibition": 10.2}, {"smiles": "CC(C)COC(=O)c1ccc2c(c1)/C(=C/Nc1ccc(S(N)(=O)=O)cc1)C(=O)N2", "inhibition": 64.1}, {"smiles": "N#Cc1c(NC(=O)CN2CCOCC2)sc2c1CCCC2", "inhibition": 8.85}, {"smiles": "CC1=C(C(=O)Nc2cc(Cl)c3[nH]ncc3c2)C(c2ccc(C(F)(F)F)cc2)CC(=O)N1", "note": "(centres undefined)", "inhibition": 12.6}, {"smiles": "c1ccc(-c2nc3n(c2-c2ccc4c(c2)OCO4)CCC3)nc1", "inhibition": 3.64}, {"smiles": "COC(=O)Nc1nc2ccc(Oc3ccc(NC(=O)Nc4cccc(Cl)c4)cc3)cc2[nH]1", "inhibition": 6.86}, {"smiles": "Nc1nc(-c2cccc(Cl)c2)c(-c2ccc3ncccc3n2)s1", "inhibition": 9.35}, {"smiles": "COc1cc(N2CCN(C(C)C)CC2)ccc1Nc1nc(Nc2ccc(F)cc2C(N)=O)c2cc[nH]c2n1", "inhibition": 62.5}, {"smiles": "NS(=O)(=O)c1ccc(Nc2ncc(-c3ccccc3)o2)cc1", "inhibition": 19.4}, {"smiles": "COc1ccc2c(-c3ccnc(Nc4cccc(OC(F)(F)F)c4)n3)cnn2n1", "inhibition": 39.3}, {"smiles": "O=C(Nc1n[nH]c2cc(-c3ccc(F)cc3)ccc12)C1CC1", "inhibition": 6.98}, {"smiles": "CS(=O)(=O)CCNCc1ccc(-c2ccc3ncnc(Nc4ccc(OCc5ccccc5)c(C(F)(F)F)c4)c3c2)o1", "inhibition": 5.03}, {"smiles": "Nc1nc(-c2ccc(F)cc2)c(-c2ccc3ncccc3n2)s1", "inhibition": 10.2}, {"smiles": "CC(C)(CO)CNC(=O)c1ccc2c(c1)/C(=N/Nc1ccc(S(N)(=O)=O)cc1)C(=O)N2", "inhibition": 37.8}, {"smiles": "FC(F)(F)c1cccc(-c2nn3ncccc3c2-c2ccnc(Nc3ccc4c(c3)OCCO4)n2)c1", "inhibition": 7.93}, {"smiles": "COc1cc2c(cc1Nc1nc(Nc3ccsc3C(N)=O)c3cc[nH]c3n1)N(C(=O)CN(C)C)CCC2(C)C", "inhibition": 93.9}]}]}
